SMILES strings stand for the structures. About 5,800 (36%) of roughly 16,000 compounds were called active. Roughly 23% stayed inconclusive and do not appear here. The call rests on the fitted dose curve; in most records, active means well fitted curve in the direction sought with a large enough effect; inconclusive means small, poorly fitted or top-dose-only effect, or effect the other way; inactive means no such curve, though single readings can be large or run the other way. The list shows a part of the results.
On the % scale 0 is the no-effect control and ±100 the full control effect.

The target in the assay is Cytochrome P450 2C19 (Homo sapiens) (UniProt P33261). Nature of the assay: Cytochrome panel assay with activity outcomes. The note with it: recombinant CYP, pro-luciferin dealkylation, luminescence, p450-cyp2c19; series mostly up to 57.1 µM; activity, negative = inhibition: at the top concentration.
Sequence of Cytochrome P450 2C19 (Homo sapiens) (P33261 whole entry, looked up): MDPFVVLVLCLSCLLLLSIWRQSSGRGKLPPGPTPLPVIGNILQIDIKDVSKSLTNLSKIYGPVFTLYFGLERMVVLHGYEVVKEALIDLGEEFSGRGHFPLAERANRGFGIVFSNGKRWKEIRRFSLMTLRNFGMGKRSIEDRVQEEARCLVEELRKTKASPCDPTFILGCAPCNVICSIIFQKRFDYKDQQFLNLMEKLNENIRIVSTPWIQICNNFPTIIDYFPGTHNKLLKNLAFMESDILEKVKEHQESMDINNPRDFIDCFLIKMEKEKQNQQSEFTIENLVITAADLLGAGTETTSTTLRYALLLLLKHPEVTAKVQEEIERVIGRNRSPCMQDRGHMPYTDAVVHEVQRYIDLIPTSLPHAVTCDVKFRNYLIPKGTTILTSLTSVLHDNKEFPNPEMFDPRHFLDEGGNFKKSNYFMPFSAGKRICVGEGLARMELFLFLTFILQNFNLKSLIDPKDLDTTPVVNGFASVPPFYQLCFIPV
As for `O=C(Nc1ccccc1C(=O)Nc1ccc2c(c1)OCO2)c1ccco1`, the AC50 is 3.16 µM (active). With `C=C1C=C(Br)C2(OCCCO2)[C@H]2OC12` (stereo partly drawn), the activity, negative = inhibition was 18% [at 11.4 µM] (inactive). The same measure, in the same setting: in the case of `CC(C(=O)Nc1cccnc1)N1C(=O)C2C3C=CC(C3)C2C1=O` (stereo not drawn) it was 18.2% (inactive). Same read-out and setting: for `CC1(CC(=O)O)O[C@H]2CCCCC[C@H]2O1` (stereo partly drawn) (tested in a mixture with another compound) the value was 1.88% [at 11.4 µM] (inactive). For the molecule `c1ccc2cc(Sc3ncnc4c3oc3ccccc34)ccc2c1`, the AC50 was 2 µM (active). On the same count and under the same terms, for `O=S(Cc1ccccc1)CC(O)(c1ccccc1)c1ccccc1` (stereo not drawn) the value was 5.01 µM (active).

As to `COc1cccc(-c2cncnc2NCc2cccs2)c1`, the AC50 is 0.631 µM (active).

Regarding `O=C(Nc1cccc(-c2nc3ccccc3s2)c1)c1ccc2c(c1)OCO2`, the AC50 is 7.08 µM (active). On the same count and under the same terms, in the case of `CCn1c(SCc2ccc(Cl)cc2Cl)nc2nc3c(cc2c1=O)CCCC3` it was 3.98 µM (active).

`CN1CCN(c2nc3c(c(=O)n(C)c(=O)n3C)n2C)CC1`: the activity, negative = inhibition was -9.69% [at 11.4 µM] (inactive). As for `CC(C)C(NC(=O)OCc1ccccc1)C(=O)O` (stereo not drawn), the “activity, negative = inhibition” value was -12.5% (inactive). `C[C@H](C(=O)c1ccccc1)[C@@H](c1ccccc1)N1CCOCC1`: the AC50 is 1.58 µM (active).

As to `CN(C)CCN1C(=O)C(O)=C(C(=O)c2cc3ccccc3o2)C1c1ccccn1` (stereo not drawn), the “activity, negative = inhibition” value is -7.42% (inactive). In the case of `COc1ccc(N2CCN(C(=S)Nc3cc(C)cc(C)c3)CC2)cc1`, the “activity, negative = inhibition” value is -17.2% (inactive).

Regarding `CCOc1cc(C)ccc1OCc1nnc(SCC(=O)c2cccc([N+](=O)[O-])c2)n1CC`, the “activity, negative = inhibition” value was -7.04% (inactive).

As for `N#Cc1cccc(-c2nc(NCc3cccnc3)c3ccccc3n2)c1`, the “activity, negative = inhibition” value is -27.2% (inactive). Regarding `CC(C)(CO)N1CCN(C(=S)Nc2ccccc2)CC1`, the activity, negative = inhibition is 4.38% [at 11.4 µM] (inactive). In the case of `Nc1ncnc2nc(N3CCN(CCO)CC3)[nH]c12`, the activity, negative = inhibition was -15.5% [at 11.4 µM] (inactive). As for `Cc1ccc(C(C(=O)NC2CCCCC2)N2CCN(C(=O)c3ccco3)CC2)cc1` (stereo not drawn), the AC50 was 8.91 µM (active). As for `COC(=O)c1cc(/C=C/c2ccccc2)on1`, the AC50 is 35.5 µM (active).

On to `C/C(CCN1CCCc2nc(C)c(C)cc21)=N\OC[C@@H](C)[C@H](OCc1ccccc1)C(C)C`, for which the activity, negative = inhibition was -29.2% [at 11.4 µM] (inactive).

Turning to `O=C(CN(c1ccccc1)S(=O)(=O)c1ccccc1)NCCSCc1ccco1`, the AC50 was 8.91 µM (active). Turning to `Cc1ccc(S(=O)(=O)/C(C#N)=C/c2c(N3CC(C)OC(C)C3)nc3ccccn3c2=O)cc1` (stereo not drawn), the AC50 is 14.1 µM (active). As to `O=C(O)c1ccc(C(=O)Nc2cccc3ccccc23)c(C(=O)O)c1`, the activity, negative = inhibition was 12.6% [at 11.4 µM] (inactive). On the same count and under the same terms, in the case of `Cc1ccc(N=Nc2c(O)ccc3cc(S(=O)(=O)O)ccc23)cc1` it was 6.68% [at 11.4 µM] (inactive); in that of `OCCNc1nc2ccccc2[nH]1`, -39.8% (inactive).

In the case of `CC[C@@]12CCCN3CCc4c(n(c5ccccc45)C(=O)C1)[C@H]32`, the activity, negative = inhibition is -19.6% [at 11.4 µM] (inactive). On to `COC(=O)N1CCC2(CCN(C(=O)NC(C)C)CC2)CC1`, for which the “activity, negative = inhibition” value is -30.2% (inactive). In the case of `Cc1cccc(N(NC(=O)C(C)(C)O)C(=O)c2ccccc2)c1`, the AC50 is 20 µM (active).

As for `Clc1ccc(COc2ccccn2)cc1Cl`, the AC50 is 2.24 µM (active).

For the molecule `N[C@H](C(=O)O)[C@@H](O)c1cnc[nH]1`, the activity, negative = inhibition is -17.9% [at 11.4 µM] (inactive).

In the case of `c1ccc2c(CC3=NCCN3)cccc2c1`, the activity, negative = inhibition is -5.96% [at 25.6 µM] (inactive). On the same count and under the same terms, in the case of `CCNc1ncc2nc(-c3cc(F)cc(F)c3)c(=O)n(Cc3cccs3)c2n1` it was 2.98% (inactive).

For the molecule `CCOC(=O)CC(Nc1nc(N2CCOCC2)nc(N2CCOCC2)n1)c1ccccc1Cl` (stereo not drawn), the AC50 was 3.16 µM (active). As for `CCOc1ccc2[nH]c(=O)c(CN(CCc3ccccc3)C(=O)N3CCOCC3)cc2c1`, the AC50 is 11.2 µM (active). On to `CN(CCc1ccccn1)Cc1ccc(Cl)cc1Cl`, for which the AC50 is 0.447 µM (active).

For the molecule `COc1ccc(S(=O)(=O)N2CCCCCC2)cc1N(C)S(=O)(=O)c1ccc(Cl)cc1`, the AC50 is 5.01 µM (active). `Cc1nnc(-c2cccc(Br)c2)c2cn(-c3ccccc3Cl)nc12`: the AC50 was 1.78 µM (active). As for `COc1ccccc1CCn1c(=O)c(-c2cccs2)nc2cncnc21`, the AC50 is 2 µM (active). For `Nc1c(-c2cccs2)cnn1-c1nc(-c2ccc(F)cc2)cs1`, the AC50 result is “inactive”. Take `CC(=O)NCCNc1nc(-c2ccccc2Cl)nc2ccccc12`: the AC50 was 3.98 µM (active). In the case of `CO[C@H]1COC(=O)C/C=C\[C@H](C)[C@@H](NS(=O)(=O)c2ccc(C)cc2)COC(=O)CCC[C@@H]1C`, the activity, negative = inhibition was -36% [at 11.4 µM] (inactive).

On to `COc1cc2nc(N3CC=[N+](C(=O)c4ccco4)CC3)nc(N)c2cc1OC`, for which the “activity, negative = inhibition” value was -4.4% (inactive). Turning to `CC(C)C(NS(=O)(=O)c1cccs1)C(=O)NCCN1CCN(c2ccccc2)CC1` (stereo not drawn), the AC50 was 14.1 µM (active). For the molecule `CCc1ccc(OCC(=O)OC2CCS(=O)(=O)C2)cc1` (stereo not drawn), the “activity, negative = inhibition” value was -23.3% (inactive).

`O=S(=O)(C[C@H](O)C(Cl)(Cl)Cl)NNc1ccccc1`: the activity, negative = inhibition was -25.2% [at 11.4 µM] (inactive). With `CN(C)Cc1ccc(O)c(CN(C)C)n1`, the activity, negative = inhibition is -0.0983% [at 11.4 µM] (inactive). For `CN(C)c1ccc(-c2cncnc2NCCc2cnc[nH]2)cc1`, the AC50 is 0.0794 µM (active).

In the case of `N#CC(C#N)=C(N)/C(C#N)=C/c1ccc(O)cc1`, the “activity, negative = inhibition” value is 0.416% (inactive). On the same count and under the same terms, in the case of `COc1ccccc1CN1CC[C@@]2(CCCN(C(=O)c3cccn3C)C2)C1` it was 6.39% (inactive); in that of `N[C@H](C(=O)O)c1nn[nH]n1`, 29.8% (inactive). In the case of `O=C(NC1CCCc2ccccc21)C1CCN(S(=O)(=O)N2CCCCCC2)CC1` (stereo not drawn), the AC50 is 17.8 µM (active). On to `Cc1nn(C)c(Cl)c1S(=O)(=O)N[C@@H](c1ccccc1)[C@]1(C)C[C@H]1[C@@H](C)C(=O)Nc1ccc2ccccc2c1`, for which the “activity, negative = inhibition” value was -25.4% (inactive). Consider `O=C(Nc1ccc(Cl)cc1Cl)c1cccc(N2C(=O)C=CC2=O)c1`, for which the AC50 was 3.98 µM (active). For `COc1ccc(CC(=O)Nc2cccc(/C(C)=N/NC(=O)c3cccc([N+](=O)[O-])c3)c2)cc1`, the AC50 is 14.1 µM (active). As to `CCOC(=O)c1cc2c(C)n(-c3ccc(C)cc3)c(C)c2ccc1=O`, the AC50 is 14.1 µM (active). On to `Cc1ccc(-c2ccc(=O)n(CC(=O)NCc3ccco3)n2)cc1`, for which the AC50 was 7.94 µM (active).

Take `CC[C@H](NC(C)C)[C@H](O)c1ccc(O)c(O)c1`: the “activity, negative = inhibition” value was -17.7% (inactive). For the molecule `NC(N)=NC(N)=Nc1ccc(S(=O)(=O)O)cc1`, the activity, negative = inhibition is 10.1% [at 11.4 µM] (inactive). With `CNc1ncncc1-c1ccc(C(=O)N(C)C)cc1`, the AC50 was 25.1 µM (active). Consider `Cc1nc2cnc(N3CCNCC3)nc2n(Cc2cccs2)c1=O`, for which the “activity, negative = inhibition” value is -13.3% (inactive). For the molecule `COCCNC(=O)c1onc(CSc2ccc(Cl)cc2)c1C(=O)O`, the AC50 is 3.55 µM (active).

Regarding `O=C(NCc1ccccc1Cl)C1CCN(S(=O)(=O)N2CCC3(CC2)OCCO3)CC1`, the AC50 was 22.4 µM (active).

Values taken from PubChem BioAssay AID1851 (National Center for Advancing Translational Sciences (NCATS), 2009).
